Test results reported in the supplement of paper PMC6555819.

system: PPARg:RXRa IVT, anti-PPARg (NR concentration 270 nM, RXRa partner concentration 90 nM); assay: PBM binding z-score (relative to random genomic background probes); higher = stronger binding; sequences stand for … in GC…GCGATTGACAGCGTAGAATGAAGG
Summary of the method: (§1)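 Scanned fluorescence from custom Agilent 4×180K protein-binding microarrays was regression-normalized. Binding z-scores use random background probes as reference. Ligand-free nuclear receptor dimers were incubated on the arrays for 1 h and detected with antibodies against each partner (one per run).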

Going from CGTCCAAGGTCAAAGGGCAGTGAAGAGATGACGG to CCGACTGGGGCAGAAAGGTTACCAGACCATCCGG, the PBM binding z-score falls from 4.49 to 2.02.

Going from AGTCAAAGTTCATCTCGGTAACGTAAGATATGCT to TATACAGGGTCAAAGGCCAGAGTACGAATGTCGA, the PBM binding z-score rises from 2.85 to 5.11.

Compared with AGAACGAGGGCAATGACTTGATAGCACGGGTGGC, GGAGCGAGGGCAAGTTGATAGCAGAGTTTGATGG is lower in PBM binding z-score: 2.49 for the first, 0.346 for the second.

Going from TCTTATAGATCAGCAGGTTAAGAAAGCTGGCCAA to GCTGCTAGGTGAACTGATGGTCAGCTAAAGCTCG, the PBM binding z-score rises from 0.0176 to 2.6.

First: AGAATGACGTTACCAAAGATCAGGGAAACGCTTG
Second: ATACAAAGGTGATCGTGAGGTCGTTGATACTAAC
The PBM binding z-score of the first is lower: -0.0252 for the first, 2.15 for the second.

Compared with GCGTATAGGTAATACAAGGTGAAAGTCCGATTGT, TCTAGCAGGCCAGAAGGTCACTCAAGAGGTACGG is lower in PBM binding z-score: 1.33 for the first, 0.932 for the second.

Compared with CCTTACGGGTCACTCCAGGTTATAGCGTCGGAGT, ATCTCTAGGTAACAAGTGCAGTGAAAGAGAGGAC is lower in PBM binding z-score: 3.79 for the first, 2.62 for the second.

Compared with GATACAGGGTCTGCTAGAGGCCAGAGTATGGAAA, TGTGCTAGGTCAACGATGGTCAGCTAATCTGCTA is higher in PBM binding z-score: -0.333 for the first, 4.09 for the second.

Compared with ATCTCTAGGGAACCAAGTTCAGTGAATGCCGAAC, TCTATTAGTTGAAGGGCAACCAACGAGTCCGTTT is higher in PBM binding z-score: 0.283 for the first, 0.417 for the second.

Compared with CGAACTAGGTCAGAACAGGACAGTAAAGGATGAT, CCAGACAGCTGAGAAGGTAACTCAGCCTCGATTA is lower in PBM binding z-score: 7.22 for the first, -0.629 for the second.

Compared with TAGCCCAGGTCATGCGGGCCAGTATAGTGTCGGC, CGAACGAGGGCAGGAGTTGATAGCAAATGCCGAT is lower in PBM binding z-score: 2.57 for the first, 1.44 for the second.

First: TCAGACAGGTGAAGGTAACTAAGGTACGCAGTCG
Second: TCTAGCAGGCCAGAGGGTCACACAAGAGGTACGG
The PBM binding z-score of the first is lower: 1.27 for the first, 1.38 for the second.

First: CCTACTGGGCCATTCAGATGTCATTGATCATATG
Second: TCTGCTAGATCAGTTGGTCAGCTAACGAGCTGCC
The PBM binding z-score of the first is higher: 3.44 for the first, -0.283 for the second.

First: TATACAGGGACAAAGGCCAGAGTACGAATGTCGA
Second: ATCTCTAGGTAAAGTTCAGGGAAAGATCGATAGA
The PBM binding z-score of the first is lower: 1.3 for the first, 2.44 for the second.

Going from AGAATGAGGTTACCAAAGATCAGGGACACGCTTG to TCTAGTAGTTGATTAGGGCAACCGAAACAGCGGA, the PBM binding z-score falls from 3.4 to 1.34.

Compared with TCGAGTAGGATACCAATGGGGCATTCAGCTTTCT, GCTGCTAGGTCAACTGATGATCAGCTAAAGCTCG is higher in PBM binding z-score: -0.141 for the first, 4.29 for the second.

Going from GCGACTGGGGCATCAGCCGGTTACCATAACTTAA to TCATATAGGTAAATGCTAGGTGAGAGTCCGATCT, the PBM binding z-score rises from 2.34 to 2.57.

First: CGAACTAGGTCATTGTCAGGACAGTGAATAGTAA
Second: CGTCAAAGTTCATCTAAGGTAACGTAAAGCACGC
The PBM binding z-score of the first is higher: 8.47 for the first, 1.89 for the second.

Compared with AATAGAGGGTCATCGTAGGCCAGAGTACGCACAG, TCGGGTAGGTTAGTCGGGGCATTCAGCCAACATA is lower in PBM binding z-score: 4.01 for the first, 1.67 for the second.

Going from CCTAGCAGGCCAGGGTAACTCAAGCATTTCGCTT to TCTGCTAGGTCAGTTGGTGAGCTAACGAGCTGCC, the PBM binding z-score rises from -0.0636 to 2.7.

system: PPARg DBDmut:RXRa IVT, anti-PPARg (DBD mutation: PPARg1 K132A/R137A, NR concentration 270 nM, RXRa partner concentration 90 nM); assay: as above
Summary of the method: as §1

Compared with CGTCCAAGGTCAAAGGGCAGTGAAGAGATGACGG, CCGACTGGGGCAGAAAGGTTACCAGACCATCCGG is lower in PBM binding z-score: 0.0203 for the first, -0.764 for the second.

First: AGTCAAAGTTCATCTCGGTAACGTAAGATATGCT
Second: TATACAGGGTCAAAGGCCAGAGTACGAATGTCGA
The PBM binding z-score of the first is lower: 1.54 for the first, 2.18 for the second.

Compared with AGAACGAGGGCAATGACTTGATAGCACGGGTGGC, GGAGCGAGGGCAAGTTGATAGCAGAGTTTGATGG is lower in PBM binding z-score: 0.669 for the first, -0.895 for the second.

First: TCTTATAGATCAGCAGGTTAAGAAAGCTGGCCAA
Second: GCTGCTAGGTGAACTGATGGTCAGCTAAAGCTCG
The PBM binding z-score of the first is higher: 0.00144 for the first, -0.641 for the second.

Compared with AGAATGACGTTACCAAAGATCAGGGAAACGCTTG, ATACAAAGGTGATCGTGAGGTCGTTGATACTAAC is higher in PBM binding z-score: 0.249 for the first, 1.05 for the second.

Going from GCGTATAGGTAATACAAGGTGAAAGTCCGATTGT to TCTAGCAGGCCAGAAGGTCACTCAAGAGGTACGG, the PBM binding z-score falls from 0.339 to -0.221.

Compared with CCTTACGGGTCACTCCAGGTTATAGCGTCGGAGT, ATCTCTAGGTAACAAGTGCAGTGAAAGAGAGGAC is higher in PBM binding z-score: 0.79 for the first, 1.24 for the second.

First: GATACAGGGTCTGCTAGAGGCCAGAGTATGGAAA
Second: TGTGCTAGGTCAACGATGGTCAGCTAATCTGCTA
The PBM binding z-score of the first is lower: -1.05 for the first, 0.203 for the second.

First: ATCTCTAGGGAACCAAGTTCAGTGAATGCCGAAC
Second: TCTATTAGTTGAAGGGCAACCAACGAGTCCGTTT
The PBM binding z-score of the first is lower: 0.0886 for the first, 0.246 for the second.

Going from CGAACTAGGTCAGAACAGGACAGTAAAGGATGAT to CCAGACAGCTGAGAAGGTAACTCAGCCTCGATTA, the PBM binding z-score falls from 1.86 to -0.497.

First: TAGCCCAGGTCATGCGGGCCAGTATAGTGTCGGC
Second: CGAACGAGGGCAGGAGTTGATAGCAAATGCCGAT
The PBM binding z-score of the first is higher: -0.0508 for the first, -0.723 for the second.

Compared with TCAGACAGGTGAAGGTAACTAAGGTACGCAGTCG, TCTAGCAGGCCAGAGGGTCACACAAGAGGTACGG is lower in PBM binding z-score: 0.501 for the first, -0.514 for the second.

Compared with CCTACTGGGCCATTCAGATGTCATTGATCATATG, TCTGCTAGATCAGTTGGTCAGCTAACGAGCTGCC is lower in PBM binding z-score: -0.00111 for the first, -0.43 for the second.

Going from TATACAGGGACAAAGGCCAGAGTACGAATGTCGA to ATCTCTAGGTAAAGTTCAGGGAAAGATCGATAGA, the PBM binding z-score rises from 0.681 to 1.23.

Going from AGAATGAGGTTACCAAAGATCAGGGACACGCTTG to TCTAGTAGTTGATTAGGGCAACCGAAACAGCGGA, the PBM binding z-score falls from 0.894 to -0.69.

First: TCGAGTAGGATACCAATGGGGCATTCAGCTTTCT
Second: GCTGCTAGGTCAACTGATGATCAGCTAAAGCTCG
The PBM binding z-score of the first is lower: -0.244 for the first, -0.231 for the second.

Compared with GCGACTGGGGCATCAGCCGGTTACCATAACTTAA, TCATATAGGTAAATGCTAGGTGAGAGTCCGATCT is higher in PBM binding z-score: -1.15 for the first, 0.808 for the second.

Going from CGAACTAGGTCATTGTCAGGACAGTGAATAGTAA to CGTCAAAGTTCATCTAAGGTAACGTAAAGCACGC, the PBM binding z-score falls from 5.17 to 0.673.

Compared with AATAGAGGGTCATCGTAGGCCAGAGTACGCACAG, TCGGGTAGGTTAGTCGGGGCATTCAGCCAACATA is lower in PBM binding z-score: 0.835 for the first, 0.234 for the second.

Compared with CCTAGCAGGCCAGGGTAACTCAAGCATTTCGCTT, TCTGCTAGGTCAGTTGGTGAGCTAACGAGCTGCC is higher in PBM binding z-score: -1.68 for the first, 0.403 for the second.
